# Most compounds without a hit are left out; they make up all but 12% or so of the library.
# HP1b binding inh – HP1-beta chromodomain-methylated histone interaction inhibition; P83916; AlphaScreen HP1-beta / biotin-H3K9me3 peptide binding; Potency, µM (highest dose often 114 µM), inactives show at the top dose activity change, negative = inhibition, hits mostly inhibitors; 390,000 tested, 0.56% active; AID 540317; further: potency means the concentration at half of the fitted maximal effect; nearly all actives have a fitted effect of over 70% in size
#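 Compound inhibition of the preformed complex between 50 nM HP1-beta and 50 nM biotinylated H3K9me3 peptide was read by AlphaScreen. Buffer was PBS pH 7.4 with 0.01% Tween-20. Incubations ran 30 min at room temperature, with 10 ug/mL donor/acceptor beads.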
# PLK1 PBD block – inhibitors of human PLK1 polo-box domain binding | Plk1 PBD binding of FITC phosphopeptide, fluorescence polarization | Potency, µM, for the others: max response, negative = inhibition, usual class: inhibitors | 360,000 tested, 2.8% active; further: potency means the concentration at half of the fitted maximal effect; series mostly up to about 57 µM; on the % scale 0 is the no-effect control and ±100 the full control effect; nearly all actives have a fitted effect of over 65% in size
# BAZ2B inh – blocks human BAZ2B; 360,000 tested, 4.4% active; Potency, µM (titrated, usually from 114 µM), for the others: at the top dose activity change, negative = inhibition, actives largely listed as inhibitors; AlphaScreen BAZ2B-H3K14Ac peptide displacement; Q9UIF8; AID 504333; further: potency means the concentration at half of the fitted maximal effect; on the % scale 0 is the no-effect control and ±100 the full control effect; nearly all actives have a fitted effect of over 60% in size
#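 In this displacement format the biotinylated H3(5-23) peptide acetylated at Lys14 serves as ligand at 50 nM, with BAZ2B at 50 nM in PBS pH 7.4 containing 0.01% Tween-20. Donor and acceptor beads are 10 ug/mL final.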
# PI5P4Ka inh – inhibitors of human PI5P4K alpha; P48426; PI5P4Kalpha enzyme, ADP-Glo luminescence, 60 min; active compounds read low; max response, %; 330,000 tested, 1.2% active; AID 652105; active means max response of -50% or lower; inconclusive means between -30% and -50%; inactive means -30% or higher; further: value at the top dose of about 77 µM; on the % scale 0 is the no-effect control and ±100 the full control effect
# Target sequence (P48426 whole entry, looked up): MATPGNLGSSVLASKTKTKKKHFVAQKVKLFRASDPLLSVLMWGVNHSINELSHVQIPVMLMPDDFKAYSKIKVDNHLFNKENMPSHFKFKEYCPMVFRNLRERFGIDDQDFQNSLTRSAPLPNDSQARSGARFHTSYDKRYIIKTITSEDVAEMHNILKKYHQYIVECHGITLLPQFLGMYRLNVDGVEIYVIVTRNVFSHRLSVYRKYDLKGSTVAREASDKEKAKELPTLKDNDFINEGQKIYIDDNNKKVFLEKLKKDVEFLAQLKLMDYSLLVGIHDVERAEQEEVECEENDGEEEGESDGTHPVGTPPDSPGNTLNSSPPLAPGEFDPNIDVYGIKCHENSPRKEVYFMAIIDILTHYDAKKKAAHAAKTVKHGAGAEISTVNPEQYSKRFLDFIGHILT
#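 qHTS, 1536-well: enzyme/substrate mix, compound by pin tool, 5 microM ATP final; RT 60 min; ADP-Glo reagents 1 (45 min) then 2 (30 min); luminescence.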
# G9a block – blocks human histone lysine methyltransferase G9a. Potency, µM (titrated, usually from 102 µM), without a hit: top-dose activity, negative = inhibition, most hits filed as inhibitors. Q96KQ7. G9a H3K9 monomethylation, AlphaScreen, 2 h. 350,000 tested, 8.8% active. AID 504332; further: potency means the concentration at half of the fitted maximal effect; on the % scale 0 is the no-effect control and ±100 the full control effect; nearly all actives have a fitted effect of over 75% in size
# Target sequence (Q96KQ7 913-1193 limits assumed): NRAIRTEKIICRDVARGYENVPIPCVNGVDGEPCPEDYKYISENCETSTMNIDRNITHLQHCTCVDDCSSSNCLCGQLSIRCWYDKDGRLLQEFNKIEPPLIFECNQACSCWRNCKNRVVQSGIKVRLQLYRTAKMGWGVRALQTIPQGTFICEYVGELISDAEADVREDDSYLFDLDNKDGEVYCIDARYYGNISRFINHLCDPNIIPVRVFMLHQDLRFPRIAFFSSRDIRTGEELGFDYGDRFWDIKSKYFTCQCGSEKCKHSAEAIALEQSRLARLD
#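 G9a (20 nM) preincubated 15 min RT with compounds, then 500 nM biotinylated H3K9 peptide and 20 uM SAM added; 2 h RT reaction. Monomethyl-H3K9 product detected by AlphaScreen with anti-H3K9me1 antibody, streptavidin donor and anti-rabbit IgG acceptor beads.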
# JMJD2A Tudor inh – JMJD2A Tudor domain (human) inhibition | Potency, µM (series often up to 114 µM), for the others: top-dose activity change, negative = inhibition, most hits filed as inhibitors | AlphaScreen JMJD2A-Tudor / H3K4me3 peptide binding | 390,000 tested, 4.4% active; further: potency means the concentration at half of the fitted maximal effect; on the % scale 0 is the no-effect control and ±100 the full control effect; nearly all actives have a fitted effect of over 50% in size
# * = called active by the depositor; ? = inconclusive; / = not tested or not shown; [ ] = dose if it differs, or a comment. Unless noted, the call rests on the fitted dose curve; in most records, active means well fitted curve in the direction sought with a large enough effect; inconclusive means small, poorly fitted or top-dose-only effect, or another doubt; inactive means no such curve, though single readings can be large; an effect the other way counts as inactive or inconclusive.
SMILES,HP1b binding inh,PLK1 PBD block,BAZ2B inh,PI5P4Ka inh,G9a block,JMJD2A Tudor inh
COC(=O)C1CCN(S(=O)(=O)c2ccc(N3CCCCS3(=O)=O)cc2)CC1,21.3%,/,-2.7%,/,2.0%[59 µM],-4.3%
CC(C)(C)NC(=O)C(c1cccc2ccccc12)n1c(=O)c(-c2ccco2)nc2ccccc21 (stereo not drawn),/,?,/,-60.6*,/,/
Cc1nn(CC(=O)N2CCN(S(=O)(=O)c3ccccc3)CC2)c(C)c1[N+](=O)[O-],29.4%,-4.6%,0.7%,-3.4,5.9%[2.33 µM],-10.8%
COc1ccc(OC(C)C(=O)NC2CCCCCC2)cc1 (stereo not drawn),43.4%,0.1%,/,0.4,/,0.8%
Cc1cccc2cccnc12,74.8%,-2.8%,12.9%,1.5,0.3%[0.501 µM],-11.7%
COc1cccc(C2C(C(=O)Nc3ccc(Cl)cc3)=C(C)Nc3c(C(=O)Nc4ccccc4)cnn32)c1OC (stereo not drawn),33.0%,/,11.6%,/,15.1%[59 µM],-28.3%
O=C(COc1ccccc1)Nc1sc2c(c1C(=O)Nc1ccccc1Cl)CCCCC2,11.5%,/,-14.3%,/,?,-13.7%
CC(c1ccccc1)N1C(=O)c2ccc(C(=O)Nc3ccccc3C(=O)O)cc2C1=O (stereo not drawn),23.7%,23.8µM*,?,?,/,?
NCCCS(=O)(=O)O,10.3%,1.7%,11.5%,1.2,19.9%,0.7%
O=C(Cc1cccc2ccccc12)Nc1ccc(N2CCOCC2)cc1,21.2%,-1.1%,50.1µM*,0.1,/,-8.9%
CC(=O)NCc1ccc(S(=O)(=O)N2CCCN(C)CC2)cc1,4.1%,3.77µM*,-14.2%,-23.0,79.4µM*,25.1µM*
CCn1c2ccccc2c2cc(C3C(C#N)=C(C)NC(C)=C3C#N)ccc21,55.0%,4.6%,10.1%,/,14.4%,8.8%
CSC1=C(C#N)C(c2ccccc2Cl)C2=C(CCCC2=O)N1 (stereo not drawn),/,/,-0.4%,/,2.4%[59 µM],/
Cc1ccnc2c1ccc1c(C)ccnc12,48.0%,-2.2%,4.47µM*,4.2,?,7.08µM*
Brc1ccccc1CN1CCN(Cc2c[nH]c3ccccc23)CC1,39.8µM*,-2.0%,/,2.7,/,0.794µM*
C(=N\n1cnnc1)/c1ccc(OCc2ccccc2)cc1,43.3%,-2.1%,/,/,1.7%[59 µM],-1.9%
N#CCCN(NC1=NS(=O)(=O)c2ccccc21)C(=O)c1ccccc1Br,59.1%,-10.2%,-0.7%,2.5,-3.0%[2.33 µM],35.5µM*
CCc1n[nH]c(=S)n1/N=C/c1cc(Br)c(OC)cc1OC,20.1%,-15.2%,-5.0%,-11.8,2.51µM*,?
CCOc1cc(/C=C2/NC(=O)N(Cc3ccccc3F)C2=O)ccc1O,21.4%,0.6%,8.2%,0.9,-1.2%[59 µM],-2.0%
COc1ccc(C(=O)CSc2ccc(-c3ccccc3)nn2)cc1,38.4%,-7.7%,9.7%,5.4,-42.0%,2.1%
Cn1nc([N+](=O)[O-])c(C(C#N)c2nc3ccccc3n2C)c(Cl)c1=O (stereo not drawn),?,?,35.5µM*,-8.9,?,?
COc1cc(Cl)c(NC(=O)CN(C)S(=O)(=O)c2ccc3[nH]c4c(c3c2)CCCC4)c(OC)c1,9.1%,/,-24.6%,/,?,?
CCN(CC)Cc1c(O)c(Cl)cc2c(C)c(C)c(=O)oc12,16.9%,-8.9%,?,/,17.1%,-4.5%
O=C(Nc1ccc2nc(SCc3ccccc3)sc2c1)c1ccccc1F,50.0%,/,-4.4%,/,-0.5%[59 µM],-3.0%
CC(C)=C1C2CCC1C(C(=O)Nc1sc(C)c(-c3ccc(C(C)C)cc3)c1C(N)=O)C2C(=O)O (stereo not drawn),-8.7%,29.9µM*,1.7%,-0.6,6.3%[59 µM],-31.4%
SMILES,HP1b binding inh,PLK1 PBD block,BAZ2B inh,PI5P4Ka inh,G9a block,JMJD2A Tudor inh
Cc1ccc(CN2C(=O)C(O)(CC(=O)c3ccc(C)cc3)c3ccccc32)cc1 (stereo not drawn),?,/,12.6µM*,/,11.2µM*,50.1µM*
CC(=O)N1CCN(S(=O)(=O)c2ccc(S(=O)(=O)NC3CCCCC3)cc2)CC1,22.0%,-10.0%,-1.8%,2.2,50.1µM*,-14.4%
CN1CCN(CCC(=O)Nc2ccc3c(c2)OCO3)CC1,37.7%,-15.4%,-1.7%,0.1,7.2%[59 µM],2.6%
Cc1ccc(C(=O)c2c(NC(=O)c3cccnc3)sc3c2CCCC3)cc1,-31.3%,-3.9%,?,8.2,?,56.2µM*
Cc1cc(C)c2oc(-c3cccc(NC(=O)COc4ccccc4Cl)c3C)nc2c1,20.1%,/,-12.0%,/,2.3%[59 µM],1.1%
CCN1CCN(c2cc(C)c3cc(NC(=O)c4ccncc4)ccc3n2)CC1,-6.2%,-9.1%,3.9%,3.1,?,-31.7%
Cc1ccccc1CN1CCc2nc(Nc3ccc4c(c3)OCCO4)ncc2C1,-11.3%,/,22.4µM*,/,?,35.5µM*
CCN(CC)c1ccc(NC(=O)CN2CCN(c3ccccc3F)CC2)cc1,50.1µM*,5.0%,39.8µM*,0.9,8.91µM*,56.2µM*
CCCC1O[C@@H]2C[C@H]3[C@@H]4CCC5=CC(=O)C=C[C@]5(C)[C@H]4[C@@H](O)C[C@]3(C)[C@]2(C(=O)CO)O1 (stereo partly drawn),25.9%,-11.5%,-1.6%,-0.4,-14.9%[59 µM],-21.6%
CN(C)S(=O)(=O)c1cc(NC(=O)CN2CCOCC2)ccc1Cl,-0.6%,23.8µM*,-5.4%,?,23.0%,14.1µM*
Cn1nnnc1SCCCNCc1ccccc1OCc1ccccc1Cl,26.3%,/,-12.0%,/,-32.8%[59 µM],-16.6%
C=CCN1C(=O)/C(=C/c2ccc(-c3ccc(F)cc3)o2)SC1=S,-20.4%,-11.4%,?,-23.1,?,?
Cc1cc(C)c(S(=O)(=O)n2cnc3ccccc32)c(C)c1,36.7%,-6.6%,-9.3%,/,89.1µM*,-11.6%
COc1ccc(NC(=O)CN2CCN(c3ccccc3F)CC2)cc1,26.2%,-1.3%,-23.8%,3.5,?,-1.2%
COCCCNc1ccn2nc(-c3ccc(Cl)cc3)cc2n1,/,3.2%,/,3.8,/,/
CCOc1cc(/C=N/Nc2nnc(C)n2N)ccc1O,18.3%,-5.3%,?,-1.0,25.1µM*,-15.3%
O=C1CN(c2nc(-c3cccs3)nc3sc4c(c23)CCCC4)CCN1,35.8%,26.7µM*,-29.8%,-4.1,7.9%[12.7 µM],-18.6%
